Data from PubChem BioAssay.
Calls of active or inactive are those of the source.

Tests used:
Albumin (Bos taurus) = Albumin (Bos taurus) (UniProt P02769); assay: compounds binding labelled BSA control protein – biochemical, small-molecule microarray, Alexa647 label, 635/667 nm fluorescence, artefact control for SMM control protein annotation, profiling panel (AID 1118); settings: BSA-A647 binding, fluorescence 635 nm, higher = more signal;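 note: score merges 667 nm emission intensity and signal-to-noise per printed compound spot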
Albumin (Bos taurus), sequence (P02769 whole entry, looked up): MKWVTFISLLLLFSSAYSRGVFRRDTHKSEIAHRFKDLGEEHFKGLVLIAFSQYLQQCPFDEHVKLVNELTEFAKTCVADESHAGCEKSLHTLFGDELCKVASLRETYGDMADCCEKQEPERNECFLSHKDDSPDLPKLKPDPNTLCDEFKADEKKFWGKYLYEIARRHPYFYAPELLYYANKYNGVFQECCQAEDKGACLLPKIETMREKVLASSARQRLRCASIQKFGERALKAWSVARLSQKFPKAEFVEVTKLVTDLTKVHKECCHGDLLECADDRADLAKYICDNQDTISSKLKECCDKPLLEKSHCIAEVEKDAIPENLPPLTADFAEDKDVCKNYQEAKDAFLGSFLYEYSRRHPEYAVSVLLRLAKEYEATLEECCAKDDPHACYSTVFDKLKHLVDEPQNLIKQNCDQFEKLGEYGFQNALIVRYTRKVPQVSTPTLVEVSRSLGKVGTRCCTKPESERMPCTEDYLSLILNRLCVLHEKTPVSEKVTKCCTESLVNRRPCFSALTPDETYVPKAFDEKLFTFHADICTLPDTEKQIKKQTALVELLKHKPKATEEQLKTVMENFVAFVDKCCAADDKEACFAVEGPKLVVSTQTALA

[1] = probe aXIP binding to arrayed compounds – biochemical, NeuroSMM set, 635/667 nm fluorescence, primary screen (AID 1119); settings: small-molecule microarray, higher = more signal, called active from +8 up or from −8 down;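 note: probe is the protein aXip251-270 applied at 1 µg/mL to compound-printed slides; binding of probe to printed compounds measured as 667 nm fluorescence plus signal to noise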
[2] = probe aNOTCH3 binding on compound microarray – biochemical, small-molecule microarray, 635/667 nm fluorescence, primary screen (AID 1120); settings: higher = more signal;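 note: probe is a biotin-tagged antibody raised against NOTCH3 rather than NOTCH3 protein; score merges spot fluorescence near 667 nm with spot signal to noise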
[3] = probe aNOTCH2 binding on compound microarray – biochemical, small-molecule microarray, 635/667 nm fluorescence, primary screen (AID 1121); settings: higher = more signal;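 note: score merges feature fluorescence read at 667 nm with its signal to noise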
[4] = target: Carbonic anhydrase 2 (Homo sapiens) (UniProt P00918); assay: compounds binding carbonic anhydrase 2 – biochemical, small-molecule microarray, Alexa647-labelled CAII, profiling panel (AID 1122); settings: CAII-A647 binding fluorescence, higher = more signal
[5] = COS7 lysate on small-molecule microarray, probe aHis, 635 nm (AID 1123); settings: COS7 cell lysate, fluorescence, higher = more signal;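 note: z-score combines 667nm fluorescence intensity with signal-to-noise per printed compound spot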
[6] = probe aLAP1 signal on lysate-treated microarray – cell lysate, small-molecule microarray, COS7 lysate, primary screen (AID 1124); settings: probe aLAP1, fluorescence, higher = more signal;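 note: lysate comes from COS7 cells expressing LAP1 and is applied at 0.3 µg/mL; score merges spot fluorescence near 667 nm with signal-to-noise over triplicate slides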
Sam68 (KHDRBS1) = assay: compounds binding KHDRBS1 protein – biochemical, small-molecule microarray, 635 nm fluorescence, primary screen (AID 1125); settings: higher = more signal;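 note: score merges 667 nm channel intensity with signal to noise over triplicate slides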
[7] = system: Chordin-like protein 2 (CHRDL2); assay: compounds binding chordin-like 2 – biochemical, small-molecule microarray, 635 nm fluorescence, primary screen (AID 1126); settings: fluorescence 635 nm, higher = more signal;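 note: printed compound slides probed with Chrdl2 protein at 4 µg/mL for 1 h at 4 C; score merges 667 nm emission intensity with signal to noise over three replicate slides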
[8] = target: Concanavalin-A (Canavalia ensiformis) (UniProt P02866); assay: compounds binding concanavalin A lectin – biochemical, small-molecule microarray, Alexa647 label, 635 nm, artefact control for SMM control protein annotation, primary screen (AID 1127); settings: ConA-A647 binding fluorescence, higher = more signal;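 note: z combines 667 nm emission intensity with signal-to-noise across three replicate slides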
Concanavalin-A (Canavalia ensiformis), sequence (P02866 whole entry, looked up): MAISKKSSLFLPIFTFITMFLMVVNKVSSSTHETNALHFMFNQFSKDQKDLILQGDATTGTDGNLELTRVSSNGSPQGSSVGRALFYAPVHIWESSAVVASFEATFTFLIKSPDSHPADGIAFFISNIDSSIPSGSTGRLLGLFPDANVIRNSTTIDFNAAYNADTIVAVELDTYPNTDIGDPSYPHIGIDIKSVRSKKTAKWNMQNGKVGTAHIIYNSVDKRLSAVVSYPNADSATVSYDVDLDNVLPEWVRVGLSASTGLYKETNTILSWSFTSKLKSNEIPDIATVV

Structure (SMILES)	composite z-score (Albumin (Bos taurus))	composite Z-score [1]	composite z-score [2]	composite z-score [3]	composite z-score [4]	composite z-score [5]	composite z-score [6]	composite z-score (Sam68 (KHDRBS1))	composite z-score [7]	composite z-score [8]
COC(=O)[C@@]1(Cc2ccccc2)[C@H]2c3cc(C(=O)N4CCCC4)n(Cc4cc(F)cc5c4OCOC5)c3C[C@H]2CN1C(=O)c1ccccc1	1.11	0.143 (inactive)	0.218	0.163	0.553	2.57	0.141	0.797	-0.233	0.511
O=C1C2C=CC(C(O)c3cc(C(F)(F)F)cc(C(F)(F)F)c3)N(Nc3ccc([N+](=O)[O-])cc3)C2C(=O)N1c1ccccc1 (stereo not given)	0.888	-0.311 (inactive)	0.37	-0.0523	0.616	2.74	-0.0967	1.33	-0.298	1.15
COc1c(C)cc(-c2cc3c(c(Cc4ccccc4)n2)[Si](C(C)C)(C(C)C)OC3)cc1C	0.0401	-0.014 (inactive)	-0.0881	-0.0907	-0.143	0.0246	-0.269	0.0189	0.198	0.0652
O=C1NC(=O)C2C1C=CC(C(O)c1ccc(Br)cc1)N2Nc1ccccn1 (stereo not given)	0.849	-0.838 (inactive)	0.327	0.176	0.822	0.991	0.74	0.0126	0.913	0.48
CC(C)(C)OC(=O)CC[C@]1(C(=O)NCCN2CCOCC2)N=C(c2ccc(OCCCO)cc2)O[C@H]1c1ccccc1N=[N+]=[N-]	0.942	0.489 (inactive)	0.286	0.0684	0.82	3.05	1.22	1.31	0.186	0.373
C=CCN1C(=O)[C@@]2(CCC(=O)OC(C)(C)C)N=C(c3ccc(OCCCO)cc3)O[C@H]2c2ccccc21	0.71	0.0873 (inactive)	0.108	0.0484	0.654	1.33	0.0616	0.817	0.145	1.16
COc1ccccc1CN1C(=O)c2ccccc2[C@@H](C(=O)NC(C)C)[C@@H]1c1ccc(CO)cc1	-0.374	-0.0458 (inactive)	0.338	0.103	0.535	2.32	1.03	1.33	0.565	1.16
CCOC(=O)C1=CC[C@@H](c2ccccc2)N(S(=O)(=O)c2ccc(C)cc2)C1	0.425	-0.0056 (inactive)	0.283	-0.0176	0.38	0.522	0.786	0.143	0.565	-0.264
C=CCC(OC(C)=O)[C@@H]1[C@@H](N(Cc2cc3ccccc3o2)C(=O)Cc2ccc(F)cc2)c2cc(OCCCO)ccc2N1C(=O)c1ccc2ccccc2n1 (stereo not given in full)	0.124	-0.16 (inactive)	-0.136	-0.104	-0.183	0.178	0.104	-0.847	0.344	-0.0002
[N-]=[N+]=Nc1ccccc1[C@@H]1OC(c2ccc(OCCCO)cc2)=N[C@]1(CCS(=O)(=O)c1ccccc1)C(=O)NCCN1CCOCC1	0.734	0.131 (inactive)	0.178	-0.0267	0.485	2.71	0.21	1.29	-0.22	0.478
C=CCOC(=O)[C@@H]1[C@H]2C(=O)O[C@H](c3ccccc3)[C@H](c3ccccc3)N2[C@H](c2ccc(OCCOC(=O)[C@H]3C[C@H]4C(=O)N[C@@H](CCCCNC(C)=O)C(=O)N4[C@H]3c3cccc(OCCO)c3)cc2)[C@@]12C(=O)Nc1ccc(I)cc12	-1.29	0.783 (inactive)	-0.016	-0.12	0.336	1.13	0.583	1.31	1.06	1.15
O=C1NCC(=O)N2[C@@H]1C[C@@H](C(=O)O)[C@H]2c1ccc(O)cc1	-0.575	-0.0127 (inactive)	0.0397	-0.14	0.165	2.25	0.0452	1.31	1.48	1.07
C[C@]12C(=O)N(CCCCCCO)[C@@H]3C(=O)N(c4ccc(Cl)cc4)CC=CC31O[C@@H]1/C=C\CCCOC(=O)C12 (stereo not given in full)	0.377	1.82 (inactive)	-0.16	-0.136	0.695	2.08	-0.133	0.488	-1.75	-0.403
NC(=O)NCC#Cc1ccc2c(c1)[C@]1(C(=O)N2)[C@H](c2ccc(O)cc2)N2[C@H](c3ccccc3)[C@H](c3ccccc3)OC(=O)[C@H]2[C@@H]1C(=O)Nc1nc2ccccc2s1	0.121	0.0296 (inactive)	-0.0259	-0.0203	0.431	0.66	0.11	0.637	1.17	0.962
CC(C)(C)OC(=O)CC[C@@]1(C(=O)O)N=C(c2ccc(OCCCO)cc2)O[C@@H]1c1ccccc1CN=[N+]=[N-]	0.939	0.242 (inactive)	0.1	0.046	0.849	2.23	0.312	0.76	-0.309	1.18
COc1c(C)cc(-c2cc3c(c(-c4ccccc4)n2)[Si](C(C)C)(C(C)C)OC3)cc1C	0.247	0.478 (inactive)	-0.116	-0.21	-0.185	-0.591	-0.154	-0.5	0.652	0.134
Cc1ccc(F)cc1S(=O)(=O)N[C@@H]1CCN(Cc2ccc(OC(C)C)cc2)C1	0.175	-0.491 (inactive)	-0.201	-0.154	0.359	-0.453	-0.182	-0.649	0.504	-1.41
O=C1OCC=C[C@H]2OC34C=CCN(c5ccc(Cl)cc5)C(=O)[C@H]3N(CCCCCO)C(=O)[C@@H]4[C@@H]12 (stereo not given in full)	0.387	0.0583 (inactive)	-0.42	-0.168	0.807	-0.347	0.406	-1.56	-0.971	-0.893
CC(C)(C)OC(=O)CC[C@]1(C(=O)O)N=C(c2ccc(OCCCO)cc2)O[C@H]1c1ccccc1	0.419	-0.179 (inactive)	0.318	-0.203	0.808	0.787	0.448	-0.612	-0.556	0.206
CC(C)C(=C=CC[C@H](O)c1ccc(OCCO)cc1)C[C@H](O)c1cc(Cl)cc(Cl)c1O	0.584	0.32 (inactive)	0.232	-0.0533	0.542	0.644	0.147	1.26	0.243	1.07
O=C1NC(=O)C2C1C=CC(C(O)c1cc(C(F)(F)F)cc(C(F)(F)F)c1)N2Nc1ccc(Cl)cc1Cl (stereo not given)	0.839	0.809 (inactive)	0.0833	-0.0703	0.583	2.45	0.554	-0.163	-0.464	-0.415
O=C1OCCC=C[C@H]2OC34C=CCN(c5ccc(Cl)cc5)C(=O)[C@H]3N(CCCCCO)C(=O)[C@@H]4C12 (stereo not given in full)	0.772	0.728 (inactive)	-0.0663	-0.0714	0.873	0.848	0.281	0.25	-0.27	-1.21
COc1ccc([Si](C)(C)[C@H]2[C@H](CCn3cc([C@H](O)c4ccccc4)nn3)O[C@@]3(C(=O)N(Cc4ccc(N5CCOC5=O)cc4)c4ccccc43)[C@@H]2C)cc1	-0.397	0.486 (inactive)	-0.172	-0.186	-0.586	-0.55	-1.14	-0.426	-0.586	-0.321
COc1ccc([Si](C)(C)[C@@H]2[C@@H](CCO)O[C@]3(C(=O)N(Cc4cccc(N5C(=O)c6cccc7cccc5c67)c4)c4ccccc43)[C@H]2C)cc1	0.219	-0.139 (inactive)	-0.0947	-0.101	0.428	1.17	-0.179	0.262	-0.512	0.48
CO[C@H]1O[C@H](CO)[C@@H](OC(=O)Nc2ccccc2-c2ccccc2)[C@H](OC(=O)Nc2ccc3c(c2)OCO3)[C@@H]1OC(=O)Nc1ccc2c(c1)OCO2	0.508	0.151 (inactive)	0.389	-0.0684	0.735	2.47	0.335	1.3	0.517	0.921
C[C@H]1C2=C3C(CC[C@H]4C(OCc5ccc(F)cc5C(F)(F)F)OC[C@](C)([C@@H]34)N(C(=O)OC(C)(C)C)C2)C2COC(=O)OCC21 (stereo not given in full)	0.963	-0.0452 (inactive)	0.242	0.183	0.754	2.93	0.399	1.31	-1.67	1.1
